According to PubChem BioAssay:

Assay: calcein-AM signal in unstimulated myeloma cells – cell-based, calcein-AM fluorescence, 48 h, PK04 Diversity Set, profiling panel (AID 1166);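 also: cells grown under basal conditions without added stimulus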
Settings: RPMI8226 myeloma viability, higher = more signal
Also: test concentration not given here.

Compound	z-score
NC(=O)NCC#Cc1ccc2c(c1)[C@]1(C(=O)N2)[C@H](c2ccccc2OCCO)N2[C@H](c3ccccc3)[C@H](c3ccccc3)OC(=O)[C@H]2[C@@H]1C(=O)Nc1nc2ccccc2s1	-0.048
COc1ccc(C(=O)Nc2ccc(CN3C(=O)[C@]4(O[C@H](CCO)[C@@H]([Si](C)(C)c5ccc(OC)cc5)[C@@H]4C)c4ccccc43)cc2)cc1	-4.35
C#C[C@H](O[Si](C#Cc1ccc(Oc2ccccc2)cc1)(C(C)C)C(C)C)c1ccccc1	-4.16
COc1ccc([Si](C)(C)[C@H]2[C@H](CCO)O[C@@]3(C(=O)N(Cc4ccc(N(C=O)c5ccccc5)cc4)c4ccccc43)[C@@H]2C)cc1	-3.78
CC(=O)NCCCC[C@@H]1NC(=O)[C@H]2C[C@@H](C(=O)NCCCCCCNC(=O)CS)[C@@H](c3ccc(O)cc3)N2C1=O	0.0535
C=CCNC(=O)[C@H]1[C@@H]2C(=O)O[C@@H](c3ccccc3)[C@@H](c3ccccc3)N2[C@@H](c2ccccc2OCCO)[C@]12C(=O)Nc1ccc(C#CCCO)cc12	-1.91
O=C1O[C@@H](c2ccccc2)[C@@H](c2ccccc2)N2[C@@H](c3ccccc3OCCO)[C@]3(C(=O)Nc4ccc(C#CC5=CCCCC5)cc43)[C@@H](C(=O)N3CCCCCCC3)[C@H]12	-2.79
C=C[C@@H](COC(=O)OC(C)(C)C)N(Cc1ccc(OC)cc1)S(=O)(=O)c1ccc(Br)cc1	-1.36
C=C(/C(=C/C[C@H](OC(C)=O)c1ccc(CO)o1)c1cc(C(=O)OC)ccc1OC)C(C)C	-2.03
COc1ccc(CCNC(=O)[C@@]2(Sc3ccc(C)cc3)CC(=O)N(C(C)C)[C@@H]2c2ccc(CO)cc2I)cc1	-2.32
COc1ccc(CCNC(=O)[C@@]2(C)c3ccccc3C(=O)N(C(C)C)[C@H]2c2ccc(CO)cc2)cc1	-0.974
CC(C)N1C(=O)[C@@]2(Cc3ccccc31)c1ccccc1C(=O)N(Cc1ccccc1Cl)[C@H]2c1ccc(CO)cc1	-0.238
C=CCOC(=O)[C@H]1[C@@H]2C(=O)O[C@@H](c3ccccc3)[C@@H](c3ccccc3)N2[C@@H](c2ccc(OCCOC(=O)[C@H]3C[C@H]4C(=O)N[C@@H](CCCCN(C)C)C(=O)N4[C@H]3c3ccc(O)cc3)cc2)[C@]12C(=O)Nc1ccc(I)cc12	0.427
CC(C)OC(=O)C=C1C[C@@H](c2ccccn2)O[C@@H](c2ccccn2)O1	-1.14
COC(=O)[C@@]1(Cc2ccc(OC)cc2)[C@H]2c3cc(C(=O)N(C)C)n(CCc4ccccn4)c3C[C@H]2CN1C(=O)c1ccccc1	-2.59
COC(=O)[C@@]1(Cc2ccccc2)N=C(c2ccc(OCCCO)cc2)O[C@H]1c1ccccc1	-3.94

Assay: JC-1 mitochondrial signal, unstimulated HepG2 cells – cell-based, JC-1 fluorescence, 24 h, 100 nL compound, profiling panel (AID 1167)
Settings: HepG2 mitochondrial potential, higher = more signal

Compound	z-score
Cc1ccc(N2C(=O)c3ccccc3[C@@H](C(=O)NC3CC3)[C@@H]2c2ccc(CO)cc2)nc1	-0.0756
CCCCC(CC)C(O)C1C=CC2C(=O)N(Cc3ccccc3)C(=O)C2N1n1cnnc1 (configuration not stated)	-0.522
C[C@H]1NC(=O)[C@@]23C(=O)N[C@@H](Cc4ccccc4)C2[C@H](C)[C@@]2(C)O[C@H]2C3/C=C/C/C=C\CNC(=O)[C@@H]2CCCN2C1=O (some centres not stated)	-0.0133
CC(=O)n1cc(C(O)C2C=CC3C(=O)N(c4ccccc4)C(=O)C3N2Nc2ccc([N+](=O)[O-])cc2)c2ccccc21 (configuration not stated)	-1.75
C[C@@]1([C@@H](NC(=O)c2ccc(-c3ccccc3)cc2)c2ccc(Cl)cc2)C[C@H]1C1CCCCC1	-2.21
C=CCNC(=O)[C@@H]1[C@H]2C(=O)O[C@H](c3ccccc3)[C@H](c3ccccc3)N2[C@H](c2ccc(O)cc2)[C@@]12C(=O)Nc1ccc(C#CCNC(N)=O)cc12	-1.14
C=C(/C(=C/C[C@H](OC(C)=O)c1ccccc1OCCO)c1cnc2ccccc2c1)C(C)C	0.469
COc1ccc(/C=C/C=O)cc1	0.555
COCCOC(=O)N1C(=O)[C@@]2(c3cc(C#Cc4ccc(OC)cc4)ccc31)[C@H](c1ccc(OCCO)cc1)N1[C@H](c3ccccc3)[C@H](c3ccccc3)OC(=O)[C@H]1[C@@H]2C(=O)N1CCN(c2ncccn2)CC1	0.548
COc1ccc(CCNC(=O)[C@@]2(Sc3ccc(C)cc3)CC(=O)N(C3Cc4ccccc4C3)[C@@H]2c2ccc(CO)cc2I)cc1	0.26
COc1ccc([Si](C)(C)[C@@H]2[C@@H](CC(=O)N3CCC[C@H]3CO)O[C@]3(C(=O)N(c4ccccc4)c4ccccc43)[C@H]2C)cc1	1.29
COc1ccc(C#Cc2ccc3c(c2)[C@]2(C(=O)N3)[C@H](C(=O)NC[C@H](O)c3ccccc3)[C@H]3C(=O)O[C@H](c4ccccc4)[C@H](c4ccccc4)N3[C@@H]2c2ccc(O)cc2)cc1	-1.93
CC(C)C[C@@H]1NC(=O)[C@@H]2C[C@H](C(=O)O)[C@H](c3cccc(OCCO)c3)N2C1=O	0.555
CC#CC(=O)Oc1ccccc1C=CC(=O)OCC	-0.739
CO[C@H]1O[C@H](CO)[C@@H](OC(=O)Nc2ccccc2)[C@H](OC(=O)Nc2ccccc2)[C@@H]1OC(=O)Nc1ccccc1	-0.523
COCCOC(=O)N1C(=O)[C@@]2(c3ccccc31)[C@H](C(=O)N1CCc3cc(OC)c(OC)cc3C1)[C@H]1C(=O)O[C@H](c3ccccc3)[C@H](c3ccccc3)N1[C@@H]2c1ccc(OCCO)cc1	0.384
O=C1N(Cc2ccccc2)c2ccccc2[C@@H]2OC(c3ccc(OCCCO)cc3)=N[C@]12CCS(=O)(=O)c1ccccc1	-1.33
C=C(CCCC)C(=O)CC[C@@H](OC(=O)c1ccccc1-c1ccccc1C(=O)O)c1ccc(OCCO)cc1	-1.4

Compound	z-score
NC(=O)N1C(=O)C2C(C1=O)C1C=C(c3ccc(CO)cc3)C2C(c2cccs2)N1Cc1cccc(OC(F)(F)F)c1 (configuration not stated)	-1.7
COc1ccc([C@H]2OC[C@@H]3C[C@@H](Cc4ccccc4)C(=O)N32)cc1	-0.478
NC(=O)NCC#Cc1ccc2c(c1)[C@]1(C(=O)N2)[C@H](c2ccccc2OCCO)N2[C@H](c3ccccc3)[C@H](c3ccccc3)OC(=O)[C@H]2[C@@H]1C(=O)Nc1nc2ccccc2s1	-2.78
COc1ccc(C(=O)Nc2ccc(CN3C(=O)[C@]4(O[C@H](CCO)[C@@H]([Si](C)(C)c5ccc(OC)cc5)[C@@H]4C)c4ccccc43)cc2)cc1	-2.72
C#C[C@H](O[Si](C#Cc1ccc(Oc2ccccc2)cc1)(C(C)C)C(C)C)c1ccccc1	-3.3
COc1ccc([Si](C)(C)[C@H]2[C@H](CCO)O[C@@]3(C(=O)N(Cc4ccc(N(C=O)c5ccccc5)cc4)c4ccccc43)[C@@H]2C)cc1	0.119
CC(=O)NCCCC[C@@H]1NC(=O)[C@H]2C[C@@H](C(=O)NCCCCCCNC(=O)CS)[C@@H](c3ccc(O)cc3)N2C1=O	-1.33
C=CCNC(=O)[C@H]1[C@@H]2C(=O)O[C@@H](c3ccccc3)[C@@H](c3ccccc3)N2[C@@H](c2ccccc2OCCO)[C@]12C(=O)Nc1ccc(C#CCCO)cc12	-0.651
O=C1O[C@@H](c2ccccc2)[C@@H](c2ccccc2)N2[C@@H](c3ccccc3OCCO)[C@]3(C(=O)Nc4ccc(C#CC5=CCCCC5)cc43)[C@@H](C(=O)N3CCCCCCC3)[C@H]12	1.19
C=C[C@@H](COC(=O)OC(C)(C)C)N(Cc1ccc(OC)cc1)S(=O)(=O)c1ccc(Br)cc1	-0.997
C=C(/C(=C/C[C@H](OC(C)=O)c1ccc(CO)o1)c1cc(C(=O)OC)ccc1OC)C(C)C	0.256
COc1ccc(CCNC(=O)[C@@]2(Sc3ccc(C)cc3)CC(=O)N(C(C)C)[C@@H]2c2ccc(CO)cc2I)cc1	0.529
COc1ccc(CCNC(=O)[C@@]2(C)c3ccccc3C(=O)N(C(C)C)[C@H]2c2ccc(CO)cc2)cc1	2.6
CC(C)N1C(=O)[C@@]2(Cc3ccccc31)c1ccccc1C(=O)N(Cc1ccccc1Cl)[C@H]2c1ccc(CO)cc1	0.407
C=CCOC(=O)[C@H]1[C@@H]2C(=O)O[C@@H](c3ccccc3)[C@@H](c3ccccc3)N2[C@@H](c2ccc(OCCOC(=O)[C@H]3C[C@H]4C(=O)N[C@@H](CCCCN(C)C)C(=O)N4[C@H]3c3ccc(O)cc3)cc2)[C@]12C(=O)Nc1ccc(I)cc12	0.75
CC(C)OC(=O)C=C1C[C@@H](c2ccccn2)O[C@@H](c2ccccn2)O1	-0.894
COC(=O)[C@@]1(Cc2ccc(OC)cc2)[C@H]2c3cc(C(=O)N(C)C)n(CCc4ccccn4)c3C[C@H]2CN1C(=O)c1ccccc1	-0.0203
COC(=O)[C@@]1(Cc2ccccc2)N=C(c2ccc(OCCCO)cc2)O[C@H]1c1ccccc1	-2.02
